# ± gives the uncertainty stated by the source.
# Test system: HEK293T-Rex ERSE-FLuc
# Assay: ERSE-FLuc reporter activation, triplicate confirmation, relative to 500 nM thapsigargin (% of thapsigargin); higher = stronger ATF6/ERSE reporter activation
# Details: 6.8 µM; 18 h; screen: confirmation
# Procedure: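 HEK293T-Rex cells stably expressing the ERSE-firefly luciferase (BiP promoter, ATF6-preferring) or XBP1-splicing Renilla luciferase (IRE1/XBP1s) reporter, 1536-well plates, compound at 6.8 µM for 18 hr at 37 °C; luminescence read […] and expressed as % activation = 100*(compound - median DMSO)/(median 500 nM thapsigargin - median DMSO). Primary screen was single-pass; confirmation screen in triplicate (mean ± SD).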
row,Structure (SMILES),ERSE-FLuc reporter activation
1,O=C1NC(=Nc2ccc(F)cc2)S/C1=C\c1ccc(O)c(O)c1,32.4 ± 2.3
2,N#C/C(=C/c1ccc(O)c(O)c1)c1nc2ccccc2[nH]1,29.7 ± 1.1
3,COc1ccc(C(=O)Nc2nnc(-c3cccs3)s2)cc1,26.3 ± 5
4,CCOC(=O)c1sc(NC(=O)c2cccc3ccccc23)nc1C,27.3 ± 2.2
5,CCN(CC)c1ccc(NC(=O)c2cccc(OC)c2)cc1,26.1 ± 1.1
6,COc1ccccc1-c1cnnc(N/N=C/c2c[nH]c3ccccc23)n1,37.9 ± 9.7
7,O=C1/C(=C/c2ccc(O)c(O)c2)SC(=S)N1c1ccc(O)cc1,30.5 ± 8.2
8,COc1cn(-c2ccc(F)cc2)nc1C(=O)Nc1ccccc1SC,62.7 ± 4.5
9,CCOc1ccc(/C=C(\C#N)c2[nH]nc(N)c2C#N)cc1OCC,26.7 ± 5.5
10,Cc1cc(C)nc(Nc2nc(-c3ccc(O)c(O)c3)cs2)n1,47.4 ± 6.5
11,COC(=O)c1c(NC(=O)CCl)sc(C(=O)Nc2cccc([N+](=O)[O-])c2)c1C,37.6 ± 7.8
12,N#Cc1c(NC(=O)c2ccc3c(c2)OCO3)sc2c1CCCC2,28.7 ± 6.8
13,COc1cc2ccccc2cc1C(=O)N/N=C/c1cccs1,25.7 ± 4.6
14,O=C(Nc1ccc2c(c1)OCCO2)C(=O)Nc1ccccc1Cl,27 ± 5.6
15,COc1cccc(-c2cc(C(=O)Nc3cc(C)ccc3O)on2)c1,34.2 ± 8.4
16,NC(=O)c1c(NC(=O)COc2ccccc2)sc2c1CCC2,27.1 ± 3.2
17,CCOc1cccc(C(=O)Nc2ccc(-c3nc4ccc(C(=O)c5ccccc5)cc4[nH]3)cc2)c1,28.6 ± 4.7
18,COc1ccc(/C=C(\C#N)c2nc(-c3ccco3)cs2)cc1O,35.1 ± 3.9
19,O=[N+]([O-])c1ccccc1N/N=C/c1ccc(O)c(O)c1,43.3 ± 6.8
20,O=C(c1ccccc1)c1c(O)ccc2c(C(=O)c3ccccc3)c(O)ccc12,39.3 ± 7.9

row,Structure (SMILES),ERSE-FLuc reporter activation
1,O=C1c2cc(O)ccc2-c2ccc(O)cc21,25.6 ± 6
2,O=C(Nc1ccccc1O)c1ccc(C(=O)c2ccccc2)cc1,41.5 ± 9.7
3,O=C(N/N=C\C(Cl)=C\c1ccccc1)c1n[nH]c2c1CCCC2,33.3 ± 7.3
4,NN1C(=O)/C(=C/c2ccc(O)c(O)c2)SC1=S,38.3 ± 1
5,Cc1cc(C)nc(/N=C(\N)Nc2ccc(OCc3ccc(Cl)cc3)cc2)n1,59.7 ± 14
6,COc1cccc(/C=N\NC(=O)c2n[nH]c3c2CCC3)c1,26.1 ± 2.5
7,Cc1ccc(O)c(-c2cc(-c3cccs3)[nH]n2)c1,44.2 ± 7.9
8,CC(=O)Nc1ccc2nc(-c3ccc(OC(C)=O)cc3)sc2c1,25.9 ± 3.6
9,Cc1ccc(O)c(NC(=O)c2cc(-c3ccc(F)cc3)on2)c1,31.9 ± 8.4
10,Cc1ccc2c(N)c(C(=O)c3ccc4c(c3)OCO4)sc2n1,35.9 ± 4.3
11,Cc1ccc(C(=O)Nc2ccccc2N)cc1,56.8 ± 4.5
12,CC(=O)N1CCc2c([nH]c3ccccc23)C12CCN(CCCOc1ccccc1)CC2,44.2 ± 8.7
13,O=C(/C=C/c1ccccc1)Nc1ccc(Cl)cn1,27.9 ± 6.3
14,CCc1nc2sc(C(=O)c3ccccc3)c(N)c2cc1C,26.2 ± 2.5
15,Cc1ccc(O)c(-c2cc(C(F)(F)C(F)F)no2)c1,37.1 ± 3.1
16,Cc1ccc(O)c(N=CC2=C(O)c3ccccc3C2=O)c1,78.8 ± 6.2
17,COc1ccc(-c2nn(-c3ccccc3)cc2/C=C/C(=O)O)cc1[N+](=O)[O-],31.7 ± 4.4
18,COc1ccc(N(C(=O)c2ccccc2)S(=O)(=O)c2cc(OC)ccc2OC)cc1,103 ± 9.2
19,COc1ccc(-n2nnnc2SCC(N)=O)c(OC)c1,34.5 ± 5.7
20,CN(C)c1ccc(/C=N/NC(=O)c2cccc(Br)c2)cc1,26.5 ± 2.7
